± gives the standard deviation.
Experiments:
Settings in all cases: modulator concentration 10 µM
[1] = system: RAW-Dual (murine macrophage reporter line); assay: NF-kB reporter (SEAP) activity fold change vs agonist alone; higher = enhanced NF-kB activity
In short: (§1)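 Overnight stimulation with a PRR agonist followed pre-incubation for 1 hour at 37 °C with compound at 10 μM final. This was done in RAW-Dual murine macrophage reporter cells seeded at 50 000 per well in 384-well plates. NF-κB (SEAP, QUANTI-Blue absorbance at 620 nm) and IRF (Lucia luciferase, QUANTI-Luc luminescence) were read from the supernatant. Each reporter's fold change relative to the mean agonist-only control on the same plate was averaged over replicate plates.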

[2] = system: RAW-Dual (murine macrophage reporter line); assay: IRF reporter (Lucia luciferase) activity fold change vs agonist alone; higher = enhanced IRF activity
In short: as §1

[3] = system: RAW-Dual (murine macrophage reporter line); assay: viability score (confluency relative to resting cells, overnight) (fraction); higher = more viable, active = viable (0.7 or more)
In short: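 Confluency was the readout: RAW-Dual macrophages were imaged with IncuCyte after an overnight exposure to compound at 10 μM final. IncuCyte software produced two masks over all imaged wells. The viability score expresses confluency against resting cells, and both masks had to exceed 70% of resting cells for a compound to meet the cutoff.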

[4] = agonist: CpG ODN 1826 0.5 ug/mL

Structure (SMILES) | NF-kB reporter [1, 4] | NF-kB reporter ([1]; agonist: LPS 0.1 ug/mL) | NF-kB reporter ([1]; agonist: MPLA […]) | IRF reporter ([2]; agonist: 3'3'-cGAMP 10 ug/mL) | IRF reporter ([2]; agonist: LPS 0.1 ug/mL) | IRF reporter ([2]; agonist: MPLA […]) | viability score [3]
CN(C)[C@@H](CCOc1cccc2ccccc12)c1ccccc1.Cl | 0.603 ± 0.11 | 1.01 ± 0.17 | 0.66 ± 0.044 | 0.47 ± 0.015 | 1.25 ± 0.11 | 0.854 ± 0.068 | 0.178 (inactive)
O.S=c1nc[nH]c2nc[nH]c12 | 0.844 ± 0.037 | 0.902 ± 0.1 | 0.989 ± 0.11 | 0.768 ± 0.035 | 1.23 ± 0.28 | 1.36 ± 0.57 | 0.994 (active)
COc1ccc(C=CC(=O)O)cc1OC | 1.03 ± 0.077 | 1.1 ± 0.059 | 1 ± 0.022 | 1.03 ± 0.06 | 0.954 ± 0.078 | 0.973 ± 0.095 | 0.996 (active)
COc1c2c(nc3ccccc13)OC(C(C)(O)COC(C)=O)C2 (stereo not drawn) | 0.944 ± 0.071 | 1.02 ± 0.11 | 0.953 ± 0.11 | 1.04 ± 0.045 | 1.42 ± 0.15 | 1.3 ± 0.22 | 1 (active)
CN1CCN(C(=O)CN2C(=O)c3cccc4cccc(c34)C2=O)CC1 | 0.881 ± 0.082 | 0.981 ± 0.061 | 0.88 ± 0.091 | 0.971 ± 0.026 | 1.21 ± 0.19 | 0.967 ± 0.26 | 1.01 (active)
O=C(Cc1ccc([N+](=O)[O-])cc1)NN=Cc1ccccn1 | 1.09 ± 0.18 | 1.07 ± 0.077 | 1.04 ± 0.04 | 0.89 ± 0.11 | 1.05 ± 0.12 | 1.08 ± 0.14 | 1 (active)
Cc1cc(Nc2cc(N3CCN(C)CC3)nc(Sc3ccc(NC(=O)C4CC4)cc3)n2)n[nH]1 | 0.0769 ± 0.0068 | 0.142 ± 0.0072 | 0.23 ± 0.021 | 0.136 ± 0.011 | 0.537 ± 0.041 | 0.451 ± 0.06 | 0.91 (active)
CCCCCCCCCCCC(CC1OC(=O)C1CCCCCC)OC(=O)C(CC(C)C)NC=O (stereo not drawn) | 1.55 ± 0.37 | 1.04 ± 0.092 | 0.364 ± 0.07 | 0.475 ± 0.023 | 1.61 ± 0.19 | 0.197 ± 0.065 | 0.943 (active)
CCc1cc2c(-c3ccccc3)cc(=O)oc2cc1OC(C)=O | 0.702 ± 0.12 | 1.09 ± 0.088 | 0.886 ± 0.085 | 0.974 ± 0.069 | 1.07 ± 0.3 | 1.07 ± 0.21 | 1 (active)
C[C@@H](Oc1cc(-c2cnn(C3CCNCC3)c2)cnc1N)c1c(Cl)ccc(F)c1Cl | 0.149 ± 0.026 | 0.423 ± 0.2 | 1.47 ± 0.12 | 0.0546 ± 0.0028 | 0.165 ± 0.074 | 0.128 ± 0.02 | 0.0221 (inactive)
C[C@H]1[C@@H](OC(=O)CCC(=O)O)O[C@@H]2O[C@]3(C)CC[C@H]4[C@H](C)CC[C@@H]1[C@@]24OO3 | 1.02 ± 0.071 | 1.12 ± 0.11 | 0.95 ± 0.043 | 0.934 ± 0.11 | 1.11 ± 0.14 | 1.06 ± 0.25 | 1 (active)
CC1CC(OC(=O)C(O)c2ccccc2)CC(C)(C)C1 (stereo not drawn) | 0.872 ± 0.037 | 1.02 ± 0.11 | 1.11 ± 0.18 | 1 ± 0.051 | 1.25 ± 0.25 | 1.48 ± 0.5 | 1.01 (active)
COc1ccc(-c2coc3cc(O)cc(O)c3c2=O)cc1 | 1.87 ± 0.54 | 1.27 ± 0.083 | 1.73 ± 0.13 | 0.919 ± 0.071 | 1.32 ± 0.18 | 1.37 ± 0.14 | 0.623 (inactive)
CC#CCn1c(N2CCCC(N)C2)nc2c1c(=O)n(Cc1nc(C)c3ccccc3n1)c(=O)n2C (stereo not drawn) | 0.931 ± 0.24 | 1.08 ± 0.085 | 0.972 ± 0.065 | 0.925 ± 0.033 | 1.23 ± 0.15 | 1.39 ± 0.13 | 0.988 (active)
O=[N+]([O-])c1ccc(CN2c3ccccc3C3=C(CCCC3)C23CCCCC3)cc1 | 0.959 ± 0.074 | 1.04 ± 0.08 | 0.936 ± 0.1 | 0.951 ± 0.057 | 1.33 ± 0.16 | 1.6 ± 0.27 | 1.03 (active)
O=C(NCCCn1ccc2cccnc21)c1cccc(Br)c1 | 0.84 ± 0.042 | 1.12 ± 0.088 | 0.937 ± 0.045 | 0.839 ± 0.081 | 1.06 ± 0.12 | 1.03 ± 0.23 | 0.98 (active)
S=C(NCCN1CCOCC1)Nc1ccc(Cl)cc1 | 1 ± 0.23 | 0.966 ± 0.1 | 0.886 ± 0.12 | 0.71 ± 0.019 | 1.22 ± 0.16 | 1.13 ± 0.12 | 0.986 (active)
CC1CCN(c2nccnc2Oc2ccc(C(=O)N3CCN(c4ccc(F)cc4)CC3)cc2)CC1 | 0.803 ± 0.071 | 1.1 ± 0.062 | 0.709 ± 0.047 | 0.684 ± 0.032 | 1.26 ± 0.18 | 1.11 ± 0.07 | 0.964 (active)
CN[C@H]1CC[C@@H](c2ccc(Cl)c(Cl)c2)c2ccccc21.Cl | 0.407 ± 0.039 | 0.757 ± 0.049 | 1.49 ± 0.14 | 1.18 ± 0.1 | 1.27 ± 0.084 | 1.97 ± 0.23 | 0.258 (inactive)
CC12CCC(CC1)C(C)(C)O2 | 1.17 ± 0.28 | 1.05 ± 0.14 | 0.968 ± 0.074 | 0.956 ± 0.033 | 1.21 ± 0.15 | 1.15 ± 0.12 | 0.994 (active)
CN1CCN(C(c2ccccc2)c2ccccc2)CC1.Cl.Cl | 0.727 ± 0.12 | 0.833 ± 0.21 | 0.89 ± 0.05 | 0.701 ± 0.023 | 1.25 ± 0.29 | 1.03 ± 0.084 | 0.985 (active)
CCOC(=O)c1ccc(N2C(=O)CC(N3CCN(c4ccc([N+](=O)[O-])cc4)CC3)C2=O)cc1 (stereo not drawn) | 0.813 ± 0.072 | 1.08 ± 0.066 | 0.928 ± 0.071 | 1.06 ± 0.039 | 1.64 ± 0.13 | 1.47 ± 0.13 | 0.997 (active)
CN(CCO)c1ccc2nonc2c1[N+](=O)[O-] | 1.39 ± 0.085 | 1.18 ± 0.11 | 1.33 ± 0.087 | 0.886 ± 0.034 | 1.28 ± 0.086 | 0.996 ± 0.088 | 1 (active)
CC(C)Oc1cccc(C(=O)NC(=S)N2CCN(c3ccc([N+](=O)[O-])cc3)CC2)c1 | 0.83 ± 0.064 | 0.943 ± 0.053 | 1.09 ± 0.1 | 0.829 ± 0.038 | 1.19 ± 0.089 | 1.34 ± 0.15 | 1.02 (active)
